Compounds without any hit were thinned out: in the full panel of roughly 83,000, 20% have a hit.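 Treatment: one concentration, 48 hours, 96-well format. Scoring: percent growth, with anything below 10 considered active.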 Values without a mark were called inactive. Calls of active or inactive are those of the source.
Columns and labels:
Assay in all cases: NCI-60 one-dose screen, 48 h (100 = growth as untreated, 0 = no growth, -100 = all killed)
[1] = system: NCI-H23 lung; conditions: 10 µM unless noted
[2] = system: NCI-H322M lung; conditions: 10 µM unless noted
[3] = system: HOP-62 NSCLC; conditions: 10 µM unless noted
[4] = system: NCI-H460 lung; conditions: 10 µM unless noted
[5] = system: HOP-92 NSCLC; conditions: 10 µM unless noted
[6] = system: NCI-H522 lung; conditions: 10 µM
[7] = system: A549/ATCC NSCLC; conditions: 10 µM unless noted
[8] = system: 786-0 renal; conditions: 10 µM unless noted
[9] = system: DU-145 prostate; conditions: 10 µM unless noted
[10] = system: K-562 leukemia; conditions: 10 µM unless noted
[11] = system: MALME-3M melanoma; conditions: 10 µM unless noted
[12] = system: MDA-MB-231 breast; conditions: 10 µM unless noted
[13] = system: RXF 393 renal; conditions: 10 µM unless noted
[14] = system: SF-268 CNS; conditions: 10 µM unless noted
[15] = system: SF-295 CNS; conditions: 10 µM unless noted
[16] = system: SF-539 CNS; conditions: 10 µM unless noted
[17] = system: UACC-257 melanoma; conditions: 10 µM unless noted
[18] = system: M14 melanoma; conditions: 10 µM unless noted

SMILES | growth [1] | growth [2] | growth [3] | growth [4] | growth [5] | growth [6] | growth [7] | growth [8] | growth [9] | growth [10] | growth [11] | growth [12] | growth [13] | growth [14] | growth [15] | growth [16] | growth [17] | growth [18]
COc1ccc(/C=C2\SC(=O)N(CN3CCN(c4cc5c(cc4F)c(=O)c(C(=O)O)cn5C4CC4)CC3)C2=O)cc1 | 96.9% | 112% | 109% | 104% | 101% | 94.2% | 99.4% | 93.1% | 109% | 114% | 97.6% | 106% | 108% | 99% | 99.6% | 107% | 96.7% | 88.6%
NC(=O)c1cccc(-n2ccc3cc(NC(=O)Nc4ccc(Cl)c(Cl)c4)ccc32)n1 | 92.9% | 96.7% | 81.1% | 75.4% | 78% | 68.2% | 74.4% | 66.4% | 83.7% | 63.4% | 85% | 79.1% | 6.33% (active) | 83% | 68.8% | 64.1% | 89.9% | 78%
CCOC(=O)c1[nH]c2cc(Cl)ccc2c1[C@@H](C(=O)NC(C)(C)C)N(CC)C(=O)CCCCC#Cc1cccc2c1CN(C1CCC(=O)NC1=O)C2=O (stereo partly specified) | 59.4% | 13.5% | 20.7% | 13.9% | 6.15% (active) | 44.2% | 20.7% | 13.5% | 32.8% | 17.5% | -12.6% (active) | -50.1% (active) | -1.34% (active) | 25% | -5.32% (active) | 29.6% | 28.4% | 16.9%
O=C(N/N=C(\CS(=O)(=O)c1ccccc1)c1cc2ccccc2oc1=O)c1ccccc1 | 97.9% | 107% | 117% | 101% | 117% | 100% | 93.1% | 106% | 111% | 109% | 110% | 99.4% | 132% | 99.2% | 101% | 103% | 94.6% | 110%
O=C1/C(=C/c2ccc([N+](=O)[O-])cc2)Oc2ccc(O)cc21 | 75.8% | 106% | 50.6% | 40.9% | 93.7% | 75.4% | 70.8% | 96% | 103% | 41.7% | 91.8% | 89% | 92.6% | 89.9% | 68.2% | 86.4% | 67.3% | 97.8%
O=C1c2c(c3c4cc(Br)ccc4[nH]c3c3ccc4ccccc4c23)C(=O)N1O | 95.7% | 96.9% | 79.6% | 83.8% | 140% | 63.2% | 95.6% | 106% | 103% | 71.6% | 126% | 81.7% | 103% | 81.1% | 84.7% | 96.4% | 88.5% | 94.1%
Cc1ccc(NS(=O)(=O)c2ccc(-c3cnc(C4CC4)o3)cc2)cc1 | 58.8% | 69% | 36.4% | 7.82% (active) | 57% | 9.2% (active) | 40.2% | 50.8% | 49.7% | 14.6% | 47.9% | 44.7% | 26.5% | 50.1% | 19.9% | 26.7% | 55.1% | 9.71% (active)
COc1ccc(/C=C2\Oc3cc(C)c(Cl)cc3C2=O)cc1OC | 103% | 107% | 111% | 103% | 101% | 82.7% | 98.3% | 95.7% | 104% | 86.6% | 99.7% | 102% | 111% | 102% | 95.7% | 92.7% | 101% | 96.3%
CCCN1CCN(c2ccc3nc(-c4ccc5nc(-c6ccc(C(F)(F)F)cc6)[nH]c5c4)[nH]c3c2)CC1 | -77.1% (active) | -95.7% (active) | -62.6% (active) | -88.5% (active) | 63% | -43.4% (active) | -65.1% (active) | -90.2% (active) | -95.3% (active) | -51.4% (active) | -64.7% (active) | -86.9% (active) | -70.4% (active) | -70.2% (active) | -58.4% (active) | -94.6% (active) | 96.5% | -59% (active)
O=C1CCC(N2C(=O)c3cccc(NCCOCCOCCNC(=O)c4cc5c(o4)C(=O)c4ccccc4C5=O)c3C2=O)C(=O)N1 (stereo unspecified) | -53.9% (active) | -76.6% (active) | -58.2% (active) | -81.3% (active) | 60.4% | -55% (active) | -30.2% (active) | 17.8% | -97.8% (active) | 8.5% (active) | -95.2% (active) | -2.36% (active) | -39.5% (active) | -12.2% (active) | -93.9% (active) | -95.2% (active) | -82.5% (active) | -66.4% (active)
CCC(C)Oc1cc(/C=N/NC(=O)c2cnn3c2NC(c2ccccc2)C3)ccc1OC (stereo unspecified) | 58% | 45% | 37.2% | 11.5% | 71.8% | 10.7% | 43.6% | 47.6% | 45.6% | 15.8% | 58.4% | 39.4% | 21% | 44.7% | 18.7% | 9.65% (active) | 55.5% | 34%
COc1cc(/C=N/NC(=O)c2cnn3c2NC(c2ccccc2)C3)ccc1OC1CCCC1 (stereo unspecified) | 50% | 32.9% | 35.1% | 2.88% (active) | 45.7% | 11.7% | 40.6% | 9.01% (active) | 26.5% | 18.7% | 40.1% | 52.7% | -27.9% (active) | 36.9% | 6.52% (active) | -15.6% (active) | 43.4% | 22.8%
COc1ccc(/C=N/OCC(O)CN2CCC(O)CC2)cc1OC1CCCC1 (stereo unspecified) | 106% | 108% | 103% | 106% | 98.2% | 99.2% | 101% | 102% | 109% | 100% | 108% | 99.7% | 115% | 94.7% | 104% | 101% | 109% | 94.3%
O=C1N/C(=C\c2ccccc2)c2ncccc21 | 95% | 95.8% | 100% | 113% | 94.9% | 86.9% | 106% | 98.7% | 106% | 90.7% | 95.2% | 94.3% | 127% | 98.6% | 107% | 101% | 100% | 98.5%
COC(=O)c1c2c(c(C)[n+]([O-])c1C)C(=O)C=C(NCc1ccc(F)c(Cl)c1)C2=O | -65.9% (active) | -38.9% (active) | -51.9% (active) | -38.7% (active) | -42.6% (active) | -39.4% (active) | -47.4% (active) | 3.92% (active) | -99% (active) | -7.41% (active) | -98.3% (active) | -25.6% (active) | -41.1% (active) | -9.98% (active) | -97.5% (active) | -89.7% (active) | -82.8% (active) | -88.4% (active)
CCOC(=O)c1cnn(CC(O)c2ccc(F)cc2)c1NC(=O)Nc1ccccc1F (stereo unspecified) | 98.4% | 103% | 101% | 105% | 102% | 92.2% | 103% | 90.3% | 102% | 97.5% | 93.3% | 91.2% | 108% | 99% | 91.6% | 95.1% | 107% | 93%
COc1ccc(C2=NOC(CC(=O)N(CCO)CCO)C2)cc1OC1CCCC1 (stereo unspecified) | 99.9% | 107% | 102% | 103% | 94.1% | 98.3% | 95.5% | 92.7% | 105% | 121% | 111% | 103% | 102% | 97% | 97.1% | 104% | 102% | 92.2%
